Structures can show the parent of a compound that is named as a salt.
How the values were obtained:
Assay in all cases: phenotypically active (imaging signature differs from DMSO and reproducible) at any of 0.3-9 uM (binary (1 = active, 0 = inactive)); higher = active
Conditions in all cases: treatment time: 24 h
[1] = system: A549-ACTB-RAB5A
In short: (§1)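 Two criteria together defined phenotypic activity: deviation and reproducibility. Deviation meant ≥3 of 4 wells beyond the 95th percentile of Euclidean distances in solvent control wells, and reproducibility meant a median replicate Pearson correlation above the 95th percentile of non-replicates. Wells had been treated for 24 h at 0.3, 1, 3 or 9 µM in fifteen gene-edited A549, HepG2 and WPMY1 reporter lines before live imaging.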

[2] = system: A549-CANX-COX4
In short: as §1

[3] = system: A549-GM130-SQSTM1
In short: as §1

[4] = system: A549-TP53BP1-CLTA
In short: as §1

[5] = system: A549-TUBA1B-RELA
In short: as §1

[6] = system: HepG2-ACTB-RAB5A
In short: as §1

[7] = system: HepG2-CANX-COX4
In short: as §1

[8] = system: HepG2-GM130-SQSTM1
In short: as §1

[9] = system: HepG2-TP53BP1-CLTA
In short: as §1

[10] = system: HepG2-TUBA1B-RELA
In short: as §1

[11] = system: WPMY1-ACTB-RAB5A
In short: as §1

[12] = system: WPMY1-CANX-COX4
In short: as §1

[13] = system: WPMY1-GM130-SQSTM1
In short: as §1

[14] = system: WPMY1-TP53BP1-CLTA
In short: as §1

[15] = system: WPMY1-TUBA1B-RELA
In short: as §1

Measured: phenotypically active

NS(=O)(=O)c1cc(Cl)c(Cl)c(S(N)(=O)=O)c1 [diclofenamide]
inactive: [1] 0 | [2] 0 | [3] 0 | [4] 0 | [5] 0 | [6] 0 | [7] 0 | [8] 0 | [9] 0 | [10] 0 | [11] 0 | [12] 0 | [13] 0 | [14] 0 | [15] 0

Cc1ccc(N(CC2=NCCN2)c2cccc(O)c2)cc1 [phentolamine]
inactive: [1] 0 | [2] 0 | [3] 0 | [4] 0 | [5] 0 | [6] 0 | [7] 0 | [8] 0 | [9] 0 | [10] 0 | [11] 0 | [12] 0 | [13] 0 | [14] 0 | [15] 0

C[C@@H]1O[C@@H](O[C@H]2[C@H](Oc3cc(O)c4c(c3)O[C@H](c3ccc(O)cc3)CC4=O)O[C@H](CO)[C@@H](O)[C@@H]2O)[C@H](O)[C@H](O)[C@H]1O [Naringin hydrate]
inactive: [1] 0 | [2] 0 | [3] 0 | [4] 0 | [5] 0 | [6] 0 | [7] 0 | [8] 0 | [9] 0 | [10] 0 | [11] 0 | [12] 0 | [13] 0 | [14] 0 | [15] 0

NCCCC[C@H](N[C@@H](CCc1ccccc1)C(=O)O)C(=O)N1CCC[C@H]1C(=O)O [lisinopril]
inactive: [1] 0 | [2] 0 | [3] 0 | [4] 0 | [5] 0 | [6] 0 | [7] 0 | [8] 0 | [9] 0 | [10] 0 | [11] 0 | [12] 0 | [13] 0 | [14] 0 | [15] 0

CCC1(C)OC(=O)N(C)C1=O (stereo not given) [paramethadione]
inactive: [1] 0 | [2] 0 | [3] 0 | [4] 0 | [5] 0 | [6] 0 | [7] 0 | [8] 0 | [9] 0 | [10] 0 | [11] 0 | [12] 0 | [13] 0 | [14] 0 | [15] 0

N#Cc1ccccc1OCC(O)CNCCNC(=O)Nc1ccccc1 (stereo not given)
inactive: [1] 0 | [2] 0 | [3] 0 | [4] 0 | [5] 0 | [6] 0 | [7] 0 | [8] 0 | [9] 0 | [10] 0 | [11] 0 | [12] 0 | [13] 0 | [14] 0 | [15] 0

CC(C)(Sc1ccc(CCN(CCCCC2CCCCC2)C(=O)NC2CCCCC2)cc1)C(=O)O
inactive: [1] 0 | [2] 0 | [3] 0 | [4] 0 | [5] 0 | [6] 0 | [7] 0 | [8] 0 | [9] 0 | [10] 0 | [11] 0 | [12] 0 | [13] 0 | [14] 0 | [15] 0

O=C(O)c1cc(=O)c(O)c(C(=O)O)o1 [Meconic acid]
inactive: [1] 0 | [2] 0 | [3] 0 | [4] 0 | [5] 0 | [6] 0 | [7] 0 | [8] 0 | [9] 0 | [10] 0 | [11] 0 | [12] 0 | [13] 0 | [14] 0 | [15] 0

O=C(Nc1cccnn1)N1CCN(c2nccc(-c3ccc(F)c(F)c3)n2)CC1
inactive: [1] 0 | [2] 0 | [3] 0 | [4] 0 | [5] 0 | [6] 0 | [7] 0 | [8] 0 | [9] 0 | [10] 0 | [11] 0 | [12] 0 | [13] 0 | [14] 0 | [15] 0

CCCCOc1cc(C(=O)OCCN(CC)CC)ccc1N [oxybuprocaine]
inactive: [1] 0 | [2] 0 | [3] 0 | [4] 0 | [5] 0 | [6] 0 | [7] 0 | [8] 0 | [9] 0 | [10] 0 | [11] 0 | [12] 0 | [13] 0 | [14] 0 | [15] 0

OCCn1cc(-c2cnc3nnn(Cc4ccc5ncccc5c4)c3n2)cn1
inactive: [1] 0 | [2] 0 | [3] 0 | [4] 0 | [5] 0 | [6] 0 | [7] 0 | [8] 0 | [9] 0 | [10] 0 | [11] 0 | [12] 0 | [13] 0 | [14] 0 | [15] 0

CC(C)[N@+]1(C)[C@@H]2CC[C@H]1C[C@@H](OC(=O)C(CO)c1ccccc1)C2 (stereo not given in full) [ipratropium]
inactive: [1] 0 | [2] 0 | [3] 0 | [4] 0 | [5] 0 | [6] 0 | [7] 0 | [8] 0 | [9] 0 | [10] 0 | [11] 0 | [12] 0 | [13] 0 | [14] 0 | [15] 0

Cc1c(OCC(F)(F)F)ccnc1CS(=O)c1nc2ccccc2[nH]1 (stereo not given) [lansoprazole]
inactive: [1] 0 | [2] 0 | [3] 0 | [4] 0 | [5] 0 | [6] 0 | [7] 0 | [8] 0 | [9] 0 | [10] 0 | [11] 0 | [12] 0 | [13] 0 | [14] 0 | [15] 0

O=C(O)c1cc(/N=N/c2ccc(S(=O)(=O)Nc3ccccn3)cc2)ccc1O [Sulfasalazine]
inactive: [1] 0 | [2] 0 | [3] 0 | [4] 0 | [5] 0 | [6] 0 | [7] 0 | [8] 0 | [9] 0 | [10] 0 | [11] 0 | [12] 0 | [13] 0 | [14] 0 | [15] 0

Oc1cc(O)c2c(c1)O[C@H](c1ccc(O)c(O)c1)[C@@H](O)C2 [Epicatechin-(-)]
inactive: [1] 0 | [2] 0 | [3] 0 | [4] 0 | [5] 0 | [6] 0 | [7] 0 | [8] 0 | [9] 0 | [10] 0 | [11] 0 | [12] 0 | [13] 0 | [14] 0 | [15] 0

CC(C[N+](C)(C)C)OC(N)=O (stereo not given) [bethanechol]
inactive: [1] 0 | [2] 0 | [3] 0 | [4] 0 | [5] 0 | [6] 0 | [7] 0 | [8] 0 | [9] 0 | [10] 0 | [11] 0 | [12] 0 | [13] 0 | [14] 0 | [15] 0

CSc1ccc(C(=O)c2[nH]c(=O)[nH]c2C)cc1 [Enoximone]
inactive: [1] 0 | [2] 0 | [3] 0 | [4] 0 | [5] 0 | [6] 0 | [7] 0 | [8] 0 | [9] 0 | [10] 0 | [11] 0 | [12] 0 | [13] 0 | [14] 0 | [15] 0

O=c1oc2c(O)c(O)cc3c(=O)oc4c(O)c(O)cc1c4c23 [Ellagic acid]
inactive: [1] 0 | [2] 0 | [3] 0 | [4] 0 | [5] 0 | [6] 0 | [7] 0 | [8] 0 | [9] 0 | [10] 0 | [11] 0 | [12] 0 | [13] 0 | [14] 0 | [15] 0

NCCNS(=O)(=O)c1ccc(Cl)c2ccncc12 [CKI 7 dihydrochloride]
inactive: [1] 0 | [2] 0 | [3] 0 | [4] 0 | [5] 0 | [6] 0 | [7] 0 | [8] 0 | [9] 0 | [10] 0 | [11] 0 | [12] 0 | [13] 0 | [14] 0 | [15] 0

CCN(CC)CCNC(=O)c1cc(Cl)c(N)cc1OC [metoclopramide]
inactive: [1] 0 | [2] 0 | [3] 0 | [4] 0 | [5] 0 | [6] 0 | [7] 0 | [8] 0 | [9] 0 | [10] 0 | [11] 0 | [12] 0 | [13] 0 | [14] 0 | [15] 0

CN1CC[C@]23c4ccccc4N[C@H]1[C@]21CCN(C)[C@H]3Nc2ccccc21 [Calycanthine]
inactive: [1] 0 | [2] 0 | [3] 0 | [4] 0 | [5] 0 | [6] 0 | [7] 0 | [8] 0 | [9] 0 | [10] 0 | [11] 0 | [12] 0 | [13] 0 | [14] 0 | [15] 0

COC1=C(O)C(=O)c2ccccc2C1=O [2-hydroxy-3-methoxy-naphtoquinone]
inactive: [1] 0 | [2] 0 | [3] 0 | [4] 0 | [5] 0 | [6] 0 | [7] 0 | [8] 0 | [9] 0 | [10] 0 | [11] 0 | [12] 0 | [13] 0 | [14] 0 | [15] 0

CNC(=O)COC(=O)N1CCC(CCc2ccc(Cl)cc2)CC1
inactive: [1] 0 | [2] 0 | [3] 0 | [4] 0 | [5] 0 | [6] 0 | [7] 0 | [8] 0 | [9] 0 | [10] 0 | [11] 0 | [12] 0 | [13] 0 | [14] 0 | [15] 0
